Inconclusive results are not listed. Activity calls are given as the source filed them. Calls follow the shape of the dose curve; as a rule, active = well fitted cell-killing curve with a large enough effect in the repeat runs; inconclusive = weak or mixed curves, or effect the other way; inactive = flat fitted curve, though single readings scatter.
assay: qHTS assay to identify small molecule agonists of the sonic hedgehog signaling (Shh) pathway - cell viability counter screen (AID 1259366); conditions: NIH/3T3 Gli1-Luc viability, CellTiter-Fluor, 24 h; series mostly up to 92.4 µM; viability change, negative = cytotoxic: at the top concentration; also: nearly all actives have a fitted effect of over 50% in size
From the text: National Center for Advancing Translational Sciences [NCATS]
NIH Chemical Genomics Center [NCGC]
U.S. Environmental Protection Agency [EPA]
National Institutes of Environmental Health Sciences [NIEHS]
National Toxicology Program [NTP]
U.S. Food and Drug Administration [FDA]
The sonic hedgehog (Shh) pathway is essential for normal embryonic development. Dysregulation of the Shh pathway can cause severe developmental defects in organs. Therefore chemicals that interfere with the pathway are potential developmental toxicants. A cell line designated 3T3Gli1-Luc (DMB/OARSA/CFSAN/FDA, Laurel, MD), a NIH/3T3 derived clone containing stably integrated Gli1-Luc reporter is used to detect chemical interference of the Shh pathway, by changes in the expression of the firefly Luc gene under the control of the Gli1 transcriptional response element. This cell line was used to screen Tox21 libraries for identifying and prioritizing the potential developmental toxicants that interfere Shh pathway. The cytotoxicity of the compounds was tested in parallel by measuring the cell viability using CellTiter-Fluor assay system (Promega, Madison, WI) in the same wells.
Tox21 Assay Protocol Summary:
3T3 Gli1-Luc cells were dispensed at 2,000 per well in 5uL of culture medium into white solid bottom 1536-well plates (Greiner Bio-One, Monroe, NC) using a Multidrop Combi (Thermo Scientific, Waltham, MA) dispenser. The assay plates were incubated at 37 C and 5% CO2 for 4hr, and then 23nL of compounds dissolved in DMSO and positive control were transferred using a Pintool station (Wako, San Diego, CA). The assay plates were incubated at 37C and 5% CO2 for 24hr. For viability read, after 23hr of compound treatment, 1uL of CellTiter-Fluor reagent (Promega Corporation, Madison, WI) was added to each well of the assay plates using Flying Reagent Dispenser (FRD, Aurora Discovery, San Diego, CA) and incubated the assay plates at 37C for 1hr. The fluorescence signal was quantified using a ViewLux plate reader (Perkin Elmer, Shelton, CT).
% is scaled to controls: 0 for no effect and ±100 for the full control effect; potency is read from the fitted curve at half-maximal effect.

| SMILES | viability change, negative = cytotoxic | Potency |
| --- | --- | --- |
| Nc1ccc(S(=O)(=O)Nc2ccnn2-c2ccccc2)cc1 | 10.6% [at 19 µM] (inactive) | – |
| CCCc1cc(C(N)=S)ccn1 | -0.444% [at 42.5 µM] (inactive) | – |
| C/C=C(\C)C#N | -2.72% (inactive) | – |
| N=C(N)c1ccccc1 | 3.04% (inactive) | – |
| COc1ccc(CCN(C)CCCC(C#N)(c2cc(OC)c(OC)c(OC)c2)C(C)C)cc1OC (stereo not given) | – | 15 µM (active) |
| Nc1c[n+](N2CCOCC2)no1 | 0.333% [at 42.5 µM] (inactive) | – |
| COc1nc(N)nc2c1ncn2[C@@H]1O[C@H](CO)[C@@H](O)[C@@H]1O | 2.36% [at 42.5 µM] (inactive) | – |
| CN(C)CCCNCCCN(C)C | 2.08% (inactive) | – |
| CO/N=C(/C(=O)N[C@@H]1C(=O)N2C(C(=O)OCOC(=O)C(C)(C)C)=C(C)CS[C@H]12)c1csc(N)n1 | 4.88% [at 42.5 µM] (inactive) | – |
| O=C(CCCN1CCC(O)(c2cccc(C(F)(F)F)c2)CC1)c1ccc(F)cc1 | 2.49% [at 42.5 µM] (inactive) | – |
| CC(C)CCCC(C)N (stereo not given) | 0.354% [at 42.5 µM] (inactive) | – |
| CC(C)(C)c1nnc(NS(=O)(=O)c2ccccc2)s1 | 0.841% [at 42.5 µM] (inactive) | – |
| C=COCC1CCC(CO)CC1 (stereo not given) | 3.96% (inactive) | – |
| CCS(=O)(=O)c1ccc(OC)c(C(=O)OC)c1 | 1.29% [at 42.5 µM] (inactive) | – |
| CCCC(=O)O[C@]1(C(=O)CO)CC[C@H]2[C@@H]3CCC4=CC(=O)CC[C@]4(C)[C@H]3[C@@H](O)C[C@@]21C | 14.8% [at 42.5 µM] (inactive) | – |
| CC(C)(C)NCCNC(C)(C)C | 0.931% (inactive) | – |
| CCCCCCCCCCCC | 0.818% (inactive) | – |
| N[C@H]1CN(c2c(F)cc3c(=O)c(C(=O)O)cn(C4C[C@H]4F)c3c2Cl)CC12CC2 (stereo not given in full) | -4.37% [at 42.5 µM] (inactive) | – |
| CCSC(=O)N(CC(C)C)CC(C)C | 10.7% (inactive) | – |
| CC(C)(O)C(=O)c1ccccc1 | 3.18% (inactive) | – |

| SMILES | viability change, negative = cytotoxic | Potency |
| --- | --- | --- |
| O=Cc1cccc([N+](=O)[O-])c1 | 4.66% (inactive) | – |
| CC(C)=CCCC(C)CC(=O)O (stereo not given) | 5.43% (inactive) | – |
| CC1(C)C(O)C(C)(C)C1O (stereo not given) | -5.48% (inactive) | – |
| Cc1cc2c(cc1S(N)(=O)=O)S(=O)(=O)CCC2 | -2.76% [at 42.5 µM] (inactive) | – |
| CC(C)NCC(O)c1ccc(NS(C)(=O)=O)cc1 (stereo not given) | 3.3% (inactive) | – |
| CC(=O)CC(C)(C)C1CCCCC1 | -1% (inactive) | – |
| COC(=O)C1=C(C)NC(C)=C(C(=O)OC)C1c1ccccc1[N+](=O)[O-] | – | 27.3 µM (active) |
| CCO/C([O-])=N/c1c[n+](N2CCOCC2)no1 | 0.544% [at 42.5 µM] (inactive) | – |
| CC(C)CNCC(C)C | 0% (inactive) | – |
| OC[C@]1(O)OC[C@@H](O)[C@H](O)[C@@H]1O | – | inactive |
| NC(CSCC(=O)O)C(=O)O (stereo not given) | -2.4% [at 42.5 µM] (inactive) | – |
| CC(C)NC(=O)NC(C)C | -0.544% (inactive) | – |
| ClC(Cl)(Br)Br | 1.02% (inactive) | – |
| Cc1cccc(C)c1NC(=O)C(C)N (stereo not given) | 0.477% [at 42.5 µM] (inactive) | – |
| CCC(C)S (stereo not given) | 3.35% [at 3.27 µM] (inactive) | – |
| Cc1c(NC(C)C)c(=O)n(-c2ccccc2)n1C | 0.0872% [at 42.5 µM] (inactive) | – |
| CCOC(=O)Nc1ccc(NCc2ccc(F)cc2)nc1N | -3.64% [at 42.5 µM] (inactive) | – |
| Cc1c(O)cccc1O | -9.95% (inactive) | – |
| O=C(O)CCCl | -6.67% (inactive) | – |
| CCc1nccnc1CC | 3.6% [at 19 µM] (inactive) | – |
